Laboratory results as given in PubChem BioAssay (NCATS).
“And” between values parts separate entries of the source, which are not always exact repeats. Equal entries are not always repeated. The source made the active and inactive calls. Unless noted, calls come from the whole dose curve; as a rule, active = well fitted curve in the direction sought with a large enough effect; inconclusive = small, poorly fitted or top-dose-only effect, or another doubt; inactive = no such curve, though single readings can be large; an effect the other way counts as inactive or inconclusive.

Key:
[1] = biological target: Ubiquitin carboxyl-terminal hydrolase 1 (Homo sapiens) (UniProt O94782); assay: Inhibitors of USP1/UAF1: Pilot qHTS (AID 504865); note: nearly all actives have a fitted effect of over 35% in size; note: potency is the fitted concentration of half-maximal effect
Chain of Ubiquitin carboxyl-terminal hydrolase 1 (Homo sapiens) (O94782 whole entry, looked up): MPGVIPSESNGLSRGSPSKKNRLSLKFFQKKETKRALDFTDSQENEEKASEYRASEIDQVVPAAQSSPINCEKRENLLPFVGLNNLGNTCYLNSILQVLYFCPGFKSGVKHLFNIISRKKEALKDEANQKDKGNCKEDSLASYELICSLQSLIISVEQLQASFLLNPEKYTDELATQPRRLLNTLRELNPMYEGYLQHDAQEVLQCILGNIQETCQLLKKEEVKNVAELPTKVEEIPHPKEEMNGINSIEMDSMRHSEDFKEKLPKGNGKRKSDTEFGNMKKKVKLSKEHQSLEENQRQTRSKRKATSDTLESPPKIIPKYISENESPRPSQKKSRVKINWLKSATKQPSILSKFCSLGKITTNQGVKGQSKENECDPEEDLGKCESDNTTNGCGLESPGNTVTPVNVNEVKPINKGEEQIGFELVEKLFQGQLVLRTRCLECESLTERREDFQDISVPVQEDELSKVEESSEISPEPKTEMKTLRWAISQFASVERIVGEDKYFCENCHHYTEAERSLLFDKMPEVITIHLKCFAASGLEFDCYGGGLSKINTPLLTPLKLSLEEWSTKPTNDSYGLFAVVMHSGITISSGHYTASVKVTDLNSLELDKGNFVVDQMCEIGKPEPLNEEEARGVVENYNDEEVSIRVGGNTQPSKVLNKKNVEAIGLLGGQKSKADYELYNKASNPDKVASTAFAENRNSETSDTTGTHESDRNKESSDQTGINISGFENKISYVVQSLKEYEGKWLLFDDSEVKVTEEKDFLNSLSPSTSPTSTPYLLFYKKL
Procedure, shortened: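 Kinetic fluorescence assay: 1nM USP1/UAF1, 15 min compound preincubation, then 150nM Ub-Rho; 480/540 nm.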

[2] = qHTS for Inhibitors of ATXN expression: Validation of Cytotoxic Assay (AID 588349); note: % is set by controls: 0 for no effect and ±100 for the full control effect
Procedure, shortened: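 HEK293 cells were dosed with titrated compounds for 72 hr at 37 degrees C. Viability was read by CellTiter Glo luminescence, with intracellular ATP as the marker of cell survival.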

[3] = qHTS for Inhibitors of ATXN expression: Validation (AID 588378); note: series mostly up to about 57 µM; % is set by controls: 0 for no effect and ±100 for the full control effect; nearly all actives have a fitted effect of over 75% in size
Procedure, shortened: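 Validation of ATXN2 expression inhibitors uses a cell-based luciferase fusion reporter in HEK293 cells, with 24 h compound exposure and paired viability (fluorescence) and reporter (luminescence) end-point reads.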

[4] = biological target: DNA dC->dU-editing enzyme APOBEC-3G (Homo sapiens) (UniProt Q9HC16); assay: qHTS for inhibitors of Vif-A3G interactions: Validation (AID 588379); note: 0% is about no effect
Chain of DNA dC->dU-editing enzyme APOBEC-3G (Homo sapiens) (Q9HC16 whole entry, looked up): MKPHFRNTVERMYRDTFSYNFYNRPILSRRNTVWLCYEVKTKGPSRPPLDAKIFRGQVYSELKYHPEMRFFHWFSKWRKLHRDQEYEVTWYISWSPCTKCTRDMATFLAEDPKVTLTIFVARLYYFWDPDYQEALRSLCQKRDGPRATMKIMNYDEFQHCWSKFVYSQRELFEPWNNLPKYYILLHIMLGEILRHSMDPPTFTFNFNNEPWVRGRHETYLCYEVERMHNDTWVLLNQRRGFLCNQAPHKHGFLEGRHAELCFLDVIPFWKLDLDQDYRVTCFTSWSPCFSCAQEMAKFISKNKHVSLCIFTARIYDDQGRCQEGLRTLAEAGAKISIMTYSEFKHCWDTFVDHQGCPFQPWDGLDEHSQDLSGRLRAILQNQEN
Procedure, shortened: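 HeLa cells stably expressing Vif and A3G-eYFP, 700 cells/well, incubated overnight at 37 deg C, then exposed to compound overnight at 37 deg C. Inhibition of Vif-mediated degradation read as increased yellow fluorescence (Ex 488/Em 500-530) by laser-scanning cytometry.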

[5] = biological target: Estrogen receptor (Homo sapiens) (UniProt P03372); assay: qHTS assay for small molecule antagonists of estrogen receptor alpha signaling (AID 588513; active = well fitted curve in the direction sought with a large enough effect in the signal ratio, with a control signal flat, not every such curve was filed as active; inconclusive = small, poorly fitted or top-dose-only effect, or effect the other way, or a change in a side signal; inactive = no such curve, though single readings can be large or run the other way; the % refers to the signal ratio; note: potency is the fitted concentration of half-maximal effect)
Chain of Estrogen receptor (Homo sapiens) (P03372 whole entry, looked up): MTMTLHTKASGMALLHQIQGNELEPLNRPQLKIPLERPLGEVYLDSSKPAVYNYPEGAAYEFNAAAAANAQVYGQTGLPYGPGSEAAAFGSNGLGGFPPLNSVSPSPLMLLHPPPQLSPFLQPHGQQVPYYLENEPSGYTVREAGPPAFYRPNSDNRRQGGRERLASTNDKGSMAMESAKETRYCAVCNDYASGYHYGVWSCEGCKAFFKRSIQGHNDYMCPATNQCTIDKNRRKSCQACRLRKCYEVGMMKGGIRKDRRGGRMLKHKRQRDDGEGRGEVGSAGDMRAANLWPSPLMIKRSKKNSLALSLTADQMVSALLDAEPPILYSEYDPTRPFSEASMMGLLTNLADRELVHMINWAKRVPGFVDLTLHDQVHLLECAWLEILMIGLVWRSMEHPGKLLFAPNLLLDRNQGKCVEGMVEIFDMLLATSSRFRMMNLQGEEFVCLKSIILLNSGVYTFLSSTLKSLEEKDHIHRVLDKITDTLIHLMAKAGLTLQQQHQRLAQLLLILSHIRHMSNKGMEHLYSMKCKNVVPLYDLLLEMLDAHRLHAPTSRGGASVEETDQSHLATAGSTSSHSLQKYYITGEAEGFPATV
Procedure, shortened: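 Cells were plated at 5000/well and incubated 4 h at 37 C. Compounds were added as 1:2 dilution series, duplicates. 17-beta-estradiol (0.5nM final) was added for 18 h before CCF4 detection.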

[6] = biological target: Glucocorticoid receptor (Homo sapiens) (UniProt P04150); assay: qHTS assay for small molecule agonists of glucocorticoid receptor signaling (AID 588532; active = well fitted curve in the direction sought with a large enough effect in the signal ratio, with a control signal flat; inconclusive = small, poorly fitted or top-dose-only effect, or a change in a side signal; inactive = no such curve, though single readings can be large or run the other way; the % refers to the signal ratio;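 note: 100% = dexamethasone at 0.1 µM and 0% = DMSO only wells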); details: HeLa MMTV-bla, beta-lactamase ratio, agonist, 18 h; stronger effect = higher value; percent of dexamethasone control, DMSO zero
Chain of Glucocorticoid receptor (Homo sapiens) (P04150 whole entry, looked up): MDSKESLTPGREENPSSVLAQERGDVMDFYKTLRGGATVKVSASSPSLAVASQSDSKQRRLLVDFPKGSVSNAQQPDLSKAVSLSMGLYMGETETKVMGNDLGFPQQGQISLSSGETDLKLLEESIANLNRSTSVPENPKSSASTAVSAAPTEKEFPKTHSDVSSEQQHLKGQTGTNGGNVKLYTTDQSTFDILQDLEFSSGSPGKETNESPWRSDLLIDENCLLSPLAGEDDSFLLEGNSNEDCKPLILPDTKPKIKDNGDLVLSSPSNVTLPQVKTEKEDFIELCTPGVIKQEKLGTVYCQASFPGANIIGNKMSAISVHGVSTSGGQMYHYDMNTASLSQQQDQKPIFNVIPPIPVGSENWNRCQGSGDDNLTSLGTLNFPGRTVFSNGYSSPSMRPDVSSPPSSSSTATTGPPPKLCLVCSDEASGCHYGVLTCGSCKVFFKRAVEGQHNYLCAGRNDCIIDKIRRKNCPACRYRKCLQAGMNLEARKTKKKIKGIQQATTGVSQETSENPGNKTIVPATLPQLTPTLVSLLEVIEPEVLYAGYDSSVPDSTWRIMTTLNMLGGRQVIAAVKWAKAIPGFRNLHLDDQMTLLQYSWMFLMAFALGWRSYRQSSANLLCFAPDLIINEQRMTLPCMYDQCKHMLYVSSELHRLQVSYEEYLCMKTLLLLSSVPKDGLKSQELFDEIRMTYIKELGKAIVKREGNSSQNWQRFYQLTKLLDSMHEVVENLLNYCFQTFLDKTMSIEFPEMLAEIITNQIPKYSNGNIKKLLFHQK
Procedure, shortened: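 Agonist-mode qHTS: GRE-driven beta-lactamase in HeLa cells exposed 18 h to titrated compounds (up to 92 uM), then CCF4 ratio read after 2 h at RT; Hill-fitted EC50, efficacy relative to 0.1 uM dexamethasone.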

[7] = biological target: Glucocorticoid receptor (Homo sapiens) (UniProt P04150); assay: qHTS assay for small molecule antagonists of glucocorticoid receptor signaling (AID 588533; active = well fitted inhibition curve with a large enough effect in the signal ratio, with a control signal flat, not every such curve was filed as active; inconclusive = small, poorly fitted or top-dose-only effect, or effect the other way, or a change in a side signal; the % refers to the signal ratio;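 note: cells stimulated with 2 nM dexamethasone as agonist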; note: potency is the fitted concentration of half-maximal effect)
Procedure, shortened: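 Antagonist-mode qHTS: compound titrations added to GRE-bla HeLa cells, then dexamethasone 2 nM final; 18 h, 37 C. CCF4 FRET fluorescence normalized to dexamethasone and DMSO; IC50 from Hill fit.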

[8] = qHTS assay for small molecule antagonists of peroxisome proliferator-activated receptor delta signaling (AID 588535; active = well fitted inhibition curve with a large enough effect in the signal ratio, with a control signal flat, not every such curve was filed as active; inconclusive = small, poorly fitted or top-dose-only effect, or effect the other way, or a change in a side signal; inactive = no such curve, though single readings can be large or run the other way; the % refers to the signal ratio; note: potency is the fitted concentration of half-maximal effect;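 for max response: cells co-treated with a PPAR-delta agonist as stimulator during compound exposure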); details: HEK293T PPARd-UAS-bla, beta-lactamase FRET ratio, 18 h; 460 nm channel
Procedure, shortened: (§1)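 Cell-based beta-lactamase assay in antagonist mode: 4000 HEK293T PPAR-delta-UAS-bla cells per well, 5 hr preincubation then 18 hr compound incubation at 37 C. IC50 obtained by Hill equation fitting.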

[9] = biological target: Peroxisome proliferator-activated receptor delta (Homo sapiens) (UniProt Q03181); assay: as above
Chain of Peroxisome proliferator-activated receptor delta (Homo sapiens) (Q03181 whole entry, looked up): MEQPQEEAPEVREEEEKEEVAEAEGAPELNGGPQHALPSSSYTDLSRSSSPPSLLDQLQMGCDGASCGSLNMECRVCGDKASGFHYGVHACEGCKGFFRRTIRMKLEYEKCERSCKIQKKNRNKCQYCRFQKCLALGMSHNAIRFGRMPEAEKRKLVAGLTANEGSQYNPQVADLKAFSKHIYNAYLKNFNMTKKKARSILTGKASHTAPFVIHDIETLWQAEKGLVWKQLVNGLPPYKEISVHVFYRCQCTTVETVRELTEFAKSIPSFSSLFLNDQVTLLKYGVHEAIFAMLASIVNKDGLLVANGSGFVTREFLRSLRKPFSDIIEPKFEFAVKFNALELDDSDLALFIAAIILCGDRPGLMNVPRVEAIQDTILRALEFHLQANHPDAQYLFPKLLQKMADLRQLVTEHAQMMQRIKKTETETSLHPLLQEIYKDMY
Procedure, shortened: as §1

[10] = biological target: Vitamin D3 receptor (Homo sapiens) (UniProt P11473); assay: qHTS assay for small molecule antagonists of vitamin D receptor signaling (AID 588541; calls by dose curve; note: potency is the fitted concentration of half-maximal effect)
Chain of Vitamin D3 receptor (Homo sapiens) (P11473 whole entry, looked up): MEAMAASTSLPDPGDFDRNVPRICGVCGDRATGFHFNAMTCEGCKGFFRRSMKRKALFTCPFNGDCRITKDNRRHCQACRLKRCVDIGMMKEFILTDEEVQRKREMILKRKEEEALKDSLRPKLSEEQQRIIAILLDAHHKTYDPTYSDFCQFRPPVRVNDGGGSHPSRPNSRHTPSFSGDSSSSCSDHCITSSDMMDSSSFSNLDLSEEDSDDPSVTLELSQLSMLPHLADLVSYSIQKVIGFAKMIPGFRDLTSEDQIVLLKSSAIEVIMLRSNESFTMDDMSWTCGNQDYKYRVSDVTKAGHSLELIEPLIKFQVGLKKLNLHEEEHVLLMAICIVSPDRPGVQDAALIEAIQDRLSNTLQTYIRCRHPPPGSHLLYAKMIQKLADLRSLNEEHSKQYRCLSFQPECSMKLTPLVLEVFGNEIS
Procedure, shortened: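 Antagonist-mode beta-lactamase reporter assay: HEK293T VDR-UAS-bla cells were exposed to titrated compound alongside 1-alpha,25-dihydroxyvitamin D3 at 3 nM final for 16 h. Values were normalized to the 50 nM agonist control and DMSO basal, with IC50 and efficacy from Hill equation fits.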

[11] = biological target: Estrogen receptor (Homo sapiens) (UniProt P03372); assay: qHTS assay for small molecule agonists of estrogen receptor alpha signaling (AID 588514; calls by dose curve;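 note: 0% = vehicle only and 100% = reference agonist; nearly all actives have a fitted effect of over 70% in size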)
Procedure, shortened: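 ER-alpha-UAS-bla GripTite HEK 293 cells in medium with 2% charcoal/dextran-treated FBS were treated with compound titrations at 37 C for 18 hrs; beta-lactamase reporter read by CCF4 fluorescence after 2 hrs at RT.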

[12] = biological target: Peroxisome proliferator-activated receptor delta (Homo sapiens) (UniProt Q03181); assay: qHTS assay for small molecule agonists of peroxisome proliferator-activated receptor delta signaling (AID 588534; calls by dose curve;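 note: 0% = DMSO basal wells and 100% = positive control agonist at 10 µM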)
Procedure, shortened: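 Cell-based beta-lactamase reporter assay run in agonist mode: cells seeded and incubated 5 hrs at 37 C, compounds added and incubated 18 hrs at 37 C. CCF4 dye fluorescence read after 2 hrs at RT; EC50 and efficacy from Hill fits.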

[13] = biological target: Peroxisome proliferator-activated receptor gamma (Homo sapiens) (UniProt P37231); assay: qHTS assay for small molecule agonists of peroxisome proliferator-activated receptor gamma signaling (AID 588536; active = well fitted curve in the direction sought with a large enough effect in the signal ratio, with a control signal flat, not every such curve was filed as active; inconclusive = small, poorly fitted or top-dose-only effect, or effect the other way, or a change in a side signal; inactive = no such curve, though single readings can be large or run the other way; the % refers to the signal ratio;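 note: 0% = DMSO basal wells and 100% = rosiglitazone at 2 µM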)
Chain of Peroxisome proliferator-activated receptor gamma (Homo sapiens) (P37231 whole entry, looked up): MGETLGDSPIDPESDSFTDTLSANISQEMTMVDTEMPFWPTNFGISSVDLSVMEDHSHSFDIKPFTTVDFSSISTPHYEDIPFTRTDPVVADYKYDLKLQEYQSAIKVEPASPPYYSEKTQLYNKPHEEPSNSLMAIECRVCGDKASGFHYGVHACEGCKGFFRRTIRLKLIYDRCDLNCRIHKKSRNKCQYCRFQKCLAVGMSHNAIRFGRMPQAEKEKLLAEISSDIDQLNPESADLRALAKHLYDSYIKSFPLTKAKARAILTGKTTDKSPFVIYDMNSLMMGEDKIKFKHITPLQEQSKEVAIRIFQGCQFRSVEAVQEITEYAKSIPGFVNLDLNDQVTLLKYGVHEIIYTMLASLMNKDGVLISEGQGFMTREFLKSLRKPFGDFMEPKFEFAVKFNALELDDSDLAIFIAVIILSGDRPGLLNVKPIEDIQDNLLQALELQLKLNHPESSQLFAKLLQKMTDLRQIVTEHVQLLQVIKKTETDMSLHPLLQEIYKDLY
Procedure, shortened: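 HEK293 UAS-bla reporter line, 1% charcoal/dextran FBS; titration, 16 h, 37 C; CCF4 loading 2 h RT; fluorescence 460/530 nm. Normalized to rosiglitazone 2 uM = 100%, DMSO = 0%.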

[14] = biological target: Peroxisome proliferator-activated receptor gamma (Homo sapiens) (UniProt P37231); assay: qHTS assay for small molecule antagonists of peroxisome proliferator-activated receptor gamma signaling (AID 588537; active = well fitted inhibition curve with a large enough effect in the signal ratio, with a control signal flat, not every such curve was filed as active; inconclusive = small, poorly fitted or top-dose-only effect, or effect the other way, or a change in a side signal; the % refers to the signal ratio;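 note: reporter cells co-stimulated with 50 nM rosiglitazone agonist during compound treatment; % of control where 0% means no effect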)
Procedure, shortened: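 Inhibitors of agonist-stimulated UAS-bla reporter activity were sought in HEK293 cells; rosiglitazone (50 nM) defined full signal and DMSO baseline. Curves fitted to Hill model gave IC50 and efficacy.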

[15] = qHTS assay for small molecule agonists of retinoid X receptor alpha signaling (AID 588544; calls by dose curve;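 for activation: 0% = DMSO basal wells and 100% = reference agonist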); details: HEK293T RXRa-UAS-bla, beta-lactamase reporter, 18 h; 530 nm emission
[16] = biological target: Retinoic acid receptor RXR-alpha (Homo sapiens) (UniProt P19793); assay: as above
Chain of Retinoic acid receptor RXR-alpha (Homo sapiens) (P19793 whole entry, looked up): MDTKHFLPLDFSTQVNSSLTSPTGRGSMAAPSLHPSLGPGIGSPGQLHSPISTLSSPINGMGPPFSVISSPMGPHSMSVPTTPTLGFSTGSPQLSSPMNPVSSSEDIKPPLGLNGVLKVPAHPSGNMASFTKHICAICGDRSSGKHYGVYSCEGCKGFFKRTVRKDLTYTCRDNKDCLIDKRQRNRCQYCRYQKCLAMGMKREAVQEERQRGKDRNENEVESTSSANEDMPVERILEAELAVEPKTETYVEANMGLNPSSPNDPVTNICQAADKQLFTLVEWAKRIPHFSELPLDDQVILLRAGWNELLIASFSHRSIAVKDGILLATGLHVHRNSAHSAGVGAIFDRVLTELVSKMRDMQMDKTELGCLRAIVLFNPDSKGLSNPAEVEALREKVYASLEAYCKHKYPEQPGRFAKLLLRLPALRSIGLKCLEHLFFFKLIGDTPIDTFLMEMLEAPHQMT

[17] = biological target: Thyroid hormone receptor beta (Homo sapiens) (UniProt P10828); assay: qHTS assay for small molecule agonists of thyroid hormone receptor beta signaling (AID 588545; calls by dose curve;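 note: 0% = DMSO only and 100% = 10 nM T3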)
Chain of Thyroid hormone receptor beta (Homo sapiens) (P10828 whole entry, looked up): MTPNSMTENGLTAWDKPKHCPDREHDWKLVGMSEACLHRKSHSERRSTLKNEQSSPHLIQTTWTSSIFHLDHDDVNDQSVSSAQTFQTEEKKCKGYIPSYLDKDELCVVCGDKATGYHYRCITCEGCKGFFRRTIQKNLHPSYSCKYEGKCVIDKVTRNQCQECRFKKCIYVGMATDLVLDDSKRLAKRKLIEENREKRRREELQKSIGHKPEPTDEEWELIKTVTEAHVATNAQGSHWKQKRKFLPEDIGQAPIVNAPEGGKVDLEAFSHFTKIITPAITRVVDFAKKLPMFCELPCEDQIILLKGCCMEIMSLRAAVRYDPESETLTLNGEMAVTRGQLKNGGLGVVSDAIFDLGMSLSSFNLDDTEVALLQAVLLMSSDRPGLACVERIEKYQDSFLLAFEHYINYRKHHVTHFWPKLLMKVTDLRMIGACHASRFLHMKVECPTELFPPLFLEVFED
Procedure, shortened: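 Compounds were tested as agonists in TR-UAS-bla-GripTite HEK 293 cells. After 18 hrs at 37 C, CCF4 substrate was added and fluorescence read after 2 hrs at room temperature.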

COC(=O)[C@@H](N)CCCN=C(N)N[N+](=O)[O-]
inactive: Potency [1] | outcome [2] | Potency [3] | outcome [4]

c1ccc(CCCN2CCN(CCOC(c3ccccc3)c3ccccc3)CC2)cc1
inactive: Potency [1] | outcome [4]

c1ccc2sc(C3(N4CCCCC4)CCCCC3)cc2c1
inactive: Potency [1] | outcome [2] | Potency [3] | outcome [4]

O=C(N[C@H]1CN2CCC1CC2)c1ccc(Cl)cc1
inactive: Potency [1] | outcome [2] | Potency [3]

CC(=O)[O][Hg][c]1ccccc1
-98.8%: max response [8]
inactive: activation [6] 23.7%
active: Potency [1] 50100 nM | Potency [5] 2240 nM [inconclusive] | Potency [7] 141 nM | Potency [9] 2820 nM | Potency [10] 1.58 µM and 2.51 µM

C[C@]12CCC3C(CC[C@H]4C[C@H](O)CC[C@]34C)C1CC[C@@H]2C(=O)CO (stereo not given in full)
inactive: Potency [1] | outcome [2] | Potency [3]

O=C(O)C(Cl)Cl
-16% and 3.52%: max response [15]
inactive: Potency [1] | Potency [5] | outcome [11] | activation [6] -0.327% | Potency [7] | outcome [12] | Potency [9] | outcome [13] | Potency [14] | Potency [16] | outcome [17]
-4.92%: max response [8]

CC1=NN=C(c2ccc(N)cc2)c2cc3c(cc2C1)OCO3
inactive: Potency [1] | outcome [2] | Potency [3] | outcome [4]

NC1=NC(=O)N2CC12 (stereo not given)
inactive: Potency [1]

CN(C)[C@@H]1C(=O)C(C(N)=O)=C(O)[C@@]2(O)C(=O)C3=C(O)c4c(O)cccc4[C@@](C)(O)[C@H]3[C@H](O)[C@@H]12
inactive: Potency [1] | outcome [13] | Potency [14] | Potency [16] | outcome [17]
10.7% and 6.3% and 19.5%: max response [15]

C[N+]1(C)C2CCC1CC(OC(=O)C(CO)c1ccccc1)C2 (stereo not given)
inactive: Potency [1] | outcome [2] | Potency [3]
